# Results as given in PubChem BioAssay (Tox21).
# Results filed as inconclusive are left out. A number with no mark means an inactive call. Calls of active or inactive are those of the source. Calls come from the whole dose curve; as a rule, active = well fitted cell-killing curve with a large enough effect in the repeat runs; inconclusive = weak or mixed curves, or effect the other way; inactive = flat fitted curve, though single readings scatter.
# Test: Nuclear factor erythroid 2-related factor 2/antioxidant responsive element (Nrf2/ARE) small molecule agonists: qHTS cell viability counter screen in human keratinocytes (AID 1919968); note: nearly all actives have a fitted effect of over 55% in size
# Details: KeratinoSens HaCaT ARE cells viability, CellTiter-Fluor, 24 h; series mostly up to 92.4 µM; activity change, negative = cytotoxicity: at the top concentration
# Excerpt: U.S. Tox21 Program National Center for Advancing Translational Sciences [NCATS] Division of Preclinical Innovation [DPI] U.S. Environmental Protection Agency [EPA] National Institutes of Environmental Health Sciences [NIEHS] National Toxicology Program [NTP] U.S. Food and Drug Administration [FDA] Tox21 Assay Overview: Oxidative stress has been implicated in the pathogenesis of a variety of diseases ranging from cancer to neurodegeneration. The antioxidant response element (ARE) signaling pathway plays an important role in the amelioration of oxidative stress. The KeratinoSens (Givaudan, Switzerland) is an in vitro test method which quantifies luciferase induction as a measure of activation of Keap1-Nrf2-antioxidationt/electrophile response element (ARE) dependant pathway in HaCaT human keratinocytes stably transfected with a selectable plasmid. The KeratinoSens assay is a cell-based assay with a reporter cell line to detect potential skin sensitizers by their ability to induce the Nrf2/ARE-response. The activation of the report gene under culture conditions can be detected by ONE-Glo Luciferase Assay System (Promega, Madison, WI). This cell line has been used to screen the Tox21 10K compound library to identify agonists that induce oxidative stress. The cytotoxicity of the Tox21 compound library against the KS-ARE cell line was tested in parallel by measuring the cell viability using CellTiter- Fluor assay system (Promega, Madison, WI) in the same wells.
# Tox21 Assay Protocol Summary: HaCaT derived cell line KeratinoSens were dispensed at 1,500 cells/5uL/well in 1536-well white wall/solid bottom plates using a Multidrop Combi (ThermoFisher Scientific, Waltham, MA) dispenser. After the assay plates were incubated at 37 C/5% CO2 for 5 h, 23 nL of compounds dissolved in DMSO, positive controls or DMSO only was transferred to the assay plate by a pintool workstation (Kalypsys, San Diego, CA). The plates were incubated at 37 C/5% CO2 for 23 h, followed by addition of 1uL/well of CellTiter-Fluor reagent into the assay plates using a Flying Reagent Dispenser (Aurora Discovery, San Diego, CA) for cell viability readout that measures cytotoxicity. After 1 h incubation at 37 C/5% CO2 the fluorescence intensity was measured using a ViewLux (PerkinElmer, Shelton, CT) plate reader.
# % is set by controls: 0 for no effect and ±100 for the full control effect; potency is the fitted concentration of half-maximal effect.
SMILES,"activity change, negative = cytotoxicity",Potency
CN(C)CCCO[C@@H]1[C@H]2OC(C)(C)O[C@H]2O[C@@H]1C(O)CO (stereo not given in full),-0.927% [at 42.5 µM],–
CCCCCCCCCCCC(=O)OCC,2.79%,–
Cc1c[nH]c(=O)[nH]c1=O,-0.879%,–
CC(C)C(C)(C)C(C)(C)C(C)(C)S,2.63%,–
O=C(O)c1cc(C(=O)O)cc(C(=O)O)c1,1.42%,–
OC[C@H]1O[C@@H](n2cnc3c(=S)nc[nH]c32)[C@H](O)[C@@H]1O,12.1% [at 42.5 µM],–
O=c1[nH]c2ccc(S(=O)CCN3CCC(Cc4ccc(F)cc4)CC3)cc2o1 (stereo not given),3.28%,–
COc1ccc(NC(=O)CC(C)=O)cc1,1.16%,–
C=CC(C)=CCC=C(C)C,0.669%,–
O=C=NC1CCC(CC2CCC(N=C=O)CC2)CC1 (stereo not given),–,12.2 µM (active)
CN(C)c1ccncc1,-5.2%,–
Cc1ccc(S(=O)(=O)NC(=O)NC2CCCCC2)cc1,-10.2% [at 42.5 µM],–
C#CCN(C)CCCOc1ccc(Cl)cc1Cl,6.13% [at 42.5 µM],–
CC(=O)c1ccc2c(c1)Cc1ccccc1-2,0.139%,–
Cc1nc2ccccc2c(=O)o1,-2.8%,–
CN(C)[C@@H]1C(=O)C(C(N)=O)=C(O)[C@@]2(O)C(=O)C3=C(O)c4c(O)ccc(Cl)c4[C@@H](O)[C@H]3C[C@@H]12,0.845% [at 42.5 µM],–
CC(=O)CCC1=C(C)CCCC1(C)C,0.439%,–
Fc1ccccc1,-8.64%,–
C[C@](N)(Cc1ccc(O)cc1)C(=O)O,5.45% [at 8.39 µM],–
Cc1ccc(C(=O)O)cc1[N+](=O)[O-],-5.04%,–

SMILES,"activity change, negative = cytotoxicity",Potency
CC(C)(C)c1cc(O)c(C(C)(C)C)cc1O,-19.1%,–
C[C@H](CS)C(=O)N1CCC[C@H]1C(=O)O,10.9% [at 42.5 µM],–
CC1CCC(=O)C1=O (stereo not given),0.169%,–
CC(C)COC(=O)C(C)C,-1.25%,–
Cc1onc(-c2ccccc2)c1-c1ccc(S(N)(=O)=O)cc1,6.44% [at 42.5 µM],–
NC(=O)CCCCC1CCSS1 (stereo not given),5.16% [at 42.5 µM],–
O=S1(=O)N=C(O)c2ccccc21,2.17% [at 42.5 µM],–
O=C1c2cccc3c2[C@H](CCC3)CN1[C@@H]1CN2CCC1CC2,-12.2% [at 42.5 µM],–
CC(CCO)CCCC(C)(C)O (stereo not given),-1.8%,–
N#Cc1ccc(C(c2ccc(C#N)cc2)n2cncn2)cc1,-4.77% [at 42.5 µM],–
CC[N+](C)(CC)CC,3.27%,–
CCCn1cc[n+](C)c1C,9.85%,–
CCCCCC1Nc2cc(C(F)(F)F)c(S(N)(=O)=O)cc2S(=O)(=O)N1 (stereo not given),-6.95% [at 42.5 µM],–
CCS(=O)(=O)c1ccc(OC)c(C(=O)OC)c1,-0.366% [at 42.5 µM],–
O=S(=O)(O)c1cc(I)c(O)c2ncccc12,9.6% [at 42.5 µM],–
O=S(=O)(O)c1cc(S(=O)(=O)O)c2ccc3c(S(=O)(=O)O)cc(S(=O)(=O)O)c4ccc1c2c43,0.791% [at 19 µM],–
Cc1ccc2ccc3cccc4ccc1c2c34,7.23%,–
O=C(O)CC(=O)C(=O)O,1.08%,–
CCn1ccc(NS(=O)(=O)c2ccc(N)cc2)nc1=O,-9.92% [at 42.5 µM],–
CN(CCCN1c2ccccc2CCc2ccccc21)CC(=O)c1ccc(Cl)cc1,19.3% [at 42.5 µM],–
